# Laboratory results as given in PubChem BioAssay.
# Values joined by “and” are separate entries in the source; they are usually repeats but may differ in a detail not shown here. Equal values may be shown once. Some structures have more than one record in an assay (separate samples or runs), and their calls can disagree. Active and inactive are the calls of the source.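 How the source made its calls, unless noted: active means compounds whose cell count with miR-34 switched on is under 0.7 times the count with it off; inactive means the rest.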
# How the values were obtained:
# [1] = stimulators of nuclear beta-catenin in C2C12, primary screen, imaging, WNT3A-conditioned medium, mouse C2C12, NPC library (AID 1117326; in the data active means nuclear beta-catenin stimulation mostly above about 4.2%, no sharp cut-off; inactive means mostly below about 10%); conditions: stronger effect = higher value
# [2] = stimulators of insulin release from INS-1E, primary screen, cell-based, 5 mM glucose, NPC library (AID 1117329;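 active means compound raises insulin release from rat beta cells at 5 mM glucose, no numeric limit stated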); conditions: rat INS-1E insulin secretion, at 10 µM, stronger effect = higher value
# [3] = growth inhibition of GSK3B-pretreated HCT116 cells – cell-based, CellTiter-Glo, 0.2 to 20 µM (AID 1117336;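 active means compounds lowering colon cancer cell viability after pretreatment blocking the GSK3B kinase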); conditions: HCT116 viability after GSK3B inhibitor, at 20 µM, stronger effect = higher value
# [4] = inhibition of endothelial tube formation, primary screen, imaging, VEGF stimulated, CD31 staining, tube area, NPC library (AID 1117340;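 active means compound that reduces growth-factor-driven endothelial tube area in a mixed cell culture, no cutoff stated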); conditions: VEGF-stimulated ADSC/ECFC co-culture, at 10 µM, stronger effect = higher value
# [5] = glucagon-like peptide 1 release enhancers, primary assay, NCI-H716 cell line, NPC library (AID 1117341;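 active means compound raises GLP1 secretion from the human gut endocrine cells, with no numeric limit stated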); conditions: NCI-H716 cells, at 10 µM, stronger effect = higher value
# [6] = HCT116 colon cancer cell growth inhibition, primary screen, CellTiter-Glo luminescence, NPC library (AID 1117342;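 active means compounds that lower survival of HCT116 colon cancer cells in the luminescence readout, no numeric limit stated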); conditions: at 20 µM (top of the series)
# [7] = CellTiter-Glo luminescent readout of SW480 viability loss, NPC library primary (AID 1117343;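 active means compounds that lower viability of the colon cancer cells in the luminescence readout, with no numeric limit stated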); conditions: CellTiter-Glo luminescence; at 20 µM (top of the series)
# [8] = decreased DLD-1 cellular survival, CellTiter-Glo luminescent readout, NPC compound collection, primary HTS (AID 1117346;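 active means compounds that lower survival of DLD-1 colon cancer cells in the luminescence readout, no cutoff given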); conditions: DLD-1 viability, CellTiter-Glo luminescence; at 20 µM (top of the series)
# [9] = suppressors of polyQ aggregation in yeast, 75Q-TubU reporter (AID 1593); conditions: Yeast 75Q polyglutamine aggregation reporter
# [10] = inhibitors of mitochondrial cytochrome c release, biochemical, purified mitochondria (AID 1603); conditions: stronger effect = lower value;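 further: mouse liver mitochondria challenged with calcium chloride; signal normalized to the plate average as 100%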
# [11] = inhibitors of polyQ protein aggregation (AID 1604); conditions: polyglutamine-induced protein aggregation inhibition assay; stronger effect = higher value; tested at 2.5 µM
# [12] = liver-stage malaria parasite growth inhibition, primary screen, cell-based, HepG2, luciferase luminescence, HepG2 viability (AID 624349; in the data active means parasite load remaining mostly below about 12%, no sharp cut-off; inactive means mostly above about 10%;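 further: 100% = mean of DMSO negative control wells on the same plate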); conditions: P. berghei liver stage in HepG2, luciferase luminescence, concentration not given here; parasite load remaining: stronger effect = lower value; viability: measured here: HepG2 viability without parasites
# [13] = target: 6-phosphogluconate dehydrogenase, decarboxylating (Homo sapiens) (UniProt P52209); assay: 6PGD enzyme inhibitors, primary screen, biochemical, human, recombinant enzyme, NADPH absorbance (AID 1159550;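 active means at least 20% inhibition of 6-phosphogluconate dehydrogenase activity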); conditions: recombinant 6PGD, NADPH absorbance 341 nm; at 10 µM; stronger effect = higher value
# Chain of 6-phosphogluconate dehydrogenase, decarboxylating (Homo sapiens) (P52209 whole entry, looked up): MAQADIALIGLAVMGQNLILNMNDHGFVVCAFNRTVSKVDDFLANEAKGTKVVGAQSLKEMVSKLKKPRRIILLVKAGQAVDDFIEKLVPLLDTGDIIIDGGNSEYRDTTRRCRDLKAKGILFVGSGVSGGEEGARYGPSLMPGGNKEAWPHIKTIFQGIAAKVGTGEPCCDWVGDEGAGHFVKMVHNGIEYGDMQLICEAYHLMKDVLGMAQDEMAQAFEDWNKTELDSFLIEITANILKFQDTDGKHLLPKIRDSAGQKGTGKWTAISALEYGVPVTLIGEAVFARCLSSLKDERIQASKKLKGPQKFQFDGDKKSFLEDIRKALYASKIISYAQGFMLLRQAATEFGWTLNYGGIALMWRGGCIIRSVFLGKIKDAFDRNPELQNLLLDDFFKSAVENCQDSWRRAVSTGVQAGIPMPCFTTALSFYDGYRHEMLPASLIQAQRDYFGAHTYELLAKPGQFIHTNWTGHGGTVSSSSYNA
# [14] = differential killing of epithelial or mesenchymal cells, primary screen, imaging, PC-3E GFP, TEM4-18 mCherry, co-culture (AID 1345086;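 active means compounds killing one labelled cell type while sparing the other, by normalised counts and ratio limits, not self-fluorescent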;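 on all read-outs here: cells exposed to compound for 72 h before imaging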;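 on red/green cell ratio (normalised): normalised mesenchymal count divided by normalised epithelial count so high means epithelial killing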); conditions: imaging cell counts, at 1 µM; for red/green cell ratio (normalised): actives lie on both sides
# [15] = tested on: Aerobactin synthetase IucA (Klebsiella pneumoniae hvKP1); assay: Biochemical IucA enzyme inhibition primary screen of the Spectrum library (AID 1346200; call rule not given here;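 further: 100% = wells without compound and 0% = wells lacking enzyme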); conditions: malachite green pyrophosphate, A620, at 8 µM, stronger effect = lower value
# [16] = sensitizers of A549 cells to miR-34 induction, primary screen, imaging, A549 dox-inducible miR-34, nuclei and caspase counts (AID 1347080); conditions: A549 miR-34 inducible, Hoechst nuclei count, 48 h
# [17] = survival rescue of mitochondrial mutant cells in low glucose, primary screen, MELAS cybrids, Rieske KO mouse fibroblasts, CellTiter-Glo (AID 1508586;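 active means mean z-score across replicates of 1.96 or higher in either the MELAS or the Rieske mutant cell line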;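 further: z relative to plate mean and SD of compound and empty wells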)
# [18] = target: NAD(+) hydrolase SARM1 (Homo sapiens) (UniProt Q6SZW1); assay: SARM1 TIR NADase inhibitors, cell lysate, NAD-Glo luminescence (AID 1508614;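 active means compound whose remaining NAD level is above about 45 nM, limit read from the data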); conditions: SAM-TIR HEK293T lysate NADase, at 1 µM, stronger effect = higher value
# Chain of NAD(+) hydrolase SARM1 (Homo sapiens) (Q6SZW1 whole entry, looked up, the tested form may be a part): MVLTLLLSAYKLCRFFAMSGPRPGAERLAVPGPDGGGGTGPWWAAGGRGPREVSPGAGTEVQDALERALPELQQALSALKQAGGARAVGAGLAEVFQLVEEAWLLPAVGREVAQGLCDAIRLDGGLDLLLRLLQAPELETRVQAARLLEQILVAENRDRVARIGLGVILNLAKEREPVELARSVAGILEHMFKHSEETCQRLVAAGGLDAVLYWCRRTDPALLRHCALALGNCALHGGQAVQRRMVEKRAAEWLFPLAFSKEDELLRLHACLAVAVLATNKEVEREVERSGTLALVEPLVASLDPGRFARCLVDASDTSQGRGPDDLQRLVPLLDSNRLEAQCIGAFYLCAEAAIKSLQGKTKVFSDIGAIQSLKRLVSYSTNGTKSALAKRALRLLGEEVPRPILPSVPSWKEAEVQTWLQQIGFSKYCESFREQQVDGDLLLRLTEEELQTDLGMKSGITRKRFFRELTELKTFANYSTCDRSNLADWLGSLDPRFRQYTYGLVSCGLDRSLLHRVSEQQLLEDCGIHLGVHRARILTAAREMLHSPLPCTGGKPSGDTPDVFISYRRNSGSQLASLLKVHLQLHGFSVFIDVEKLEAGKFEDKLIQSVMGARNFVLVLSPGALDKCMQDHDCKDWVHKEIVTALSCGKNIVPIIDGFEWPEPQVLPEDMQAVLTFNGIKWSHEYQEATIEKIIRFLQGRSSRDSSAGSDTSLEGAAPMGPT
# [19] = target: Mitogen-activated protein kinase 7 (Homo sapiens) (UniProt Q13164); assay: ERK5 transactivation activators in reporter cells, primary screen, cell-based, HTS (AID 1508626;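 active means luciferase signal above three times the same-plate solvent-only control wells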;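 further: luciferase driven by Gal4-ERK5 fusion binding five Gal4 sites before minimal TATA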); conditions: HeLa Gal4-ERK5 transactivation, 18 h, at 5 µM, stronger effect = higher value
# Chain of Mitogen-activated protein kinase 7 (Homo sapiens) (Q13164 whole entry, looked up, the tested form may be a part): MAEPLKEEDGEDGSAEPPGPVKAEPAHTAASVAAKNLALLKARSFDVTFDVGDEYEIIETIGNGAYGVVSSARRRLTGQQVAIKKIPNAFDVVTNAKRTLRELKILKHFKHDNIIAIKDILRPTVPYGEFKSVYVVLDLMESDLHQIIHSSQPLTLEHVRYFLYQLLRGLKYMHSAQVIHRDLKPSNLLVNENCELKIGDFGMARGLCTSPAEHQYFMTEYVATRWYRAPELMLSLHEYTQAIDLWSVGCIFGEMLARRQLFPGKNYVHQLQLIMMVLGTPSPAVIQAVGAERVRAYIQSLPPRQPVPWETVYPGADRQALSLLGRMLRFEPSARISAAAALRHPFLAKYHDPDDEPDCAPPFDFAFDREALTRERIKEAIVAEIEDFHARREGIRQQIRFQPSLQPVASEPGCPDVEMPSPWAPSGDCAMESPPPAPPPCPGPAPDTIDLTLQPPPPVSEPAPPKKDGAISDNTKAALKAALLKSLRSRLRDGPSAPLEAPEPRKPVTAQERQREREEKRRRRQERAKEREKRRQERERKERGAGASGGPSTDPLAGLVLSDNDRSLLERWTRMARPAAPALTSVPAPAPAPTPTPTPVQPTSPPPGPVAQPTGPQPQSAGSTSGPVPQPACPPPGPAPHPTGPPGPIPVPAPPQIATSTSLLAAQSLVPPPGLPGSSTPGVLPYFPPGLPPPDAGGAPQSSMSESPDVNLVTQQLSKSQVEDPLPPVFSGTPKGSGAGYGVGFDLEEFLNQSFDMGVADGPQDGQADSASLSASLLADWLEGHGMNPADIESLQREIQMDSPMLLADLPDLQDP
# [20] = viability rescue of complex I mutant cybrids, primary screen, cell-based, galactose medium, ATP luminescence (AID 1645843;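 active means z-score of at least 1.8 in each of two replicates, scored against plate mean and spread of sample wells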;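 further: positive z means more ATP and so rescue of galactose-driven cybrid death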); conditions: complex I mutant cybrid cells, 72 h, stronger effect = higher value
# [21] = measured here: epithelial PC-3E GFP cell survival
# [22] = measured here: mesenchymal TEM4-18 mCherry cell survival
# [23] = measured here: relative caspase fold change +Dox/-Dox
# [24] = measured here: total cells with miR-34 induction, stronger effect = lower value
# [25] = measured here: total cells without miR-34 induction
# [26] = MELAS cybrid survival, CellTiter-Glo 48 h, stronger effect = higher value
# [27] = Rieske KO mouse fibroblast survival, CellTiter-Glo 72 h
compound,measurement,setting,value
COP(=S)(OC)Oc1ccc(S(=O)(=O)N(C)C)cc1,nuclear beta-catenin stimulation,[1]; at 10 µM,-1.9% (inactive)
same,nuclear beta-catenin stimulation,"[1]; stimulation, at 2 µM",-0.5%
same,insulin secretion stimulation,[2],0.3% (inactive)
same,viability decrease,[3],-11.8% (inactive)
same,tube area decrease,[4],-6.5% (inactive)
same,GLP1 secretion stimulation,[5],-1.2% (inactive)
same,inhibition of viability,[6],4.9% (inactive)
same,viability decrease (inhibition),[7],6.4% (inactive)
same,viability decrease (inhibition),[8],0% (inactive)
O=c1[nH]oc2c1CCNC2,score,[9],1.55
same,cytochrome c release ratio,[10],0.75
same,inhibition of aggregation,[11],73%
same,parasite load remaining,[12],119% (inactive)
same,viability,[12],90%
same,nuclear beta-catenin stimulation,[1]; at 10 µM,0.9% (inactive)
same,nuclear beta-catenin stimulation,"[1]; stimulation, at 2 µM",-0.2%
same,insulin secretion stimulation,[2],1.95% (inactive)
same,viability decrease,[3],23.2% (inactive)
same,tube area decrease,[4],2% (inactive)
same,GLP1 secretion stimulation,[5],0.6% (inactive)
same,inhibition of viability,[6],7% (inactive)
same,viability decrease (inhibition),[7],-16.8% (inactive)
same,viability decrease (inhibition),[8],2.4% (inactive)
same,inhibition,[13],-2.26% (inactive)
same,red/green cell ratio (normalised),[14],1.27 (inactive)
same,normalised cell number,[14]; [21],0.86
same,normalised cell number,[14]; [22],1.1
same,activity remaining,[15],105% (inactive)
same,fold change,[16]; stronger effect = lower value,0.986 (inactive) and 0.895 (inactive) and 0.961 (inactive)
same,fold change,[16]; [23],0.885 and 0.751 and 0.995
same,cell count,[16]; [24],10200 and 8820 and 8460
same,cell count,[16]; [25],10400 and 9850 and 8810
same,z-score,[17]; [26],0.562 (inactive)
same,z-score,[17]; [27],-0.393
same,remaining NAD,[18],10 nM (inactive)
same,luciferase signal,[19],104 AU (inactive)
same,z-score,[20],0.375 (inactive) and 2.83 (active)
COc1ccc(OC)c(C(O)C(C)N)c1 (configuration not stated),nuclear beta-catenin stimulation,[1]; at 10 µM,-1.8% (inactive)
same,nuclear beta-catenin stimulation,"[1]; stimulation, at 2 µM",-1.1%
same,insulin secretion stimulation,[2],-0.1% (inactive)
same,viability decrease,[3],4% (inactive)
same,tube area decrease,[4],-6.6% (inactive)
same,GLP1 secretion stimulation,[5],-3.9% (inactive)
same,inhibition of viability,[6],-3% (inactive)
same,viability decrease (inhibition),[7],-2.5% (inactive)
same,viability decrease (inhibition),[8],-4.2% (inactive)
same,inhibition,[13],11.8% (inactive)
same,red/green cell ratio (normalised),[14],0.84 (inactive)
same,normalised cell number,[14]; [21],1.33
same,normalised cell number,[14]; [22],1.11
same,activity remaining,[15],103% (inactive)
same,fold change,[16]; stronger effect = lower value,1.09 (inactive) and 0.79 (inactive) and 0.922 (inactive)
same,fold change,[16]; [23],1.23 and 1.51 and 0.904
same,cell count,[16]; [24],11000 and 8690 and 11600
same,cell count,[16]; [25],10000 and 11000 and 12600
same,z-score,[17]; [26],0.379 (inactive)
same,z-score,[17]; [27],0.108
same,remaining NAD,[18],10 nM (inactive)
same,luciferase signal,[19],104 AU (inactive)
same,z-score,[20],0.13 (inactive)
COC(=O)C1=CCCN(C)C1,score,[9],1.73
same,cytochrome c release ratio,[10],0.68
same,inhibition of aggregation,[11],81.4%
same,nuclear beta-catenin stimulation,[1]; at 10 µM,4.2% (inactive)
same,nuclear beta-catenin stimulation,"[1]; stimulation, at 2 µM",2.3%
same,insulin secretion stimulation,[2],-0.6% (inactive)
same,viability decrease,[3],-6.9% (inactive)
same,tube area decrease,[4],25.2% (inactive)
same,GLP1 secretion stimulation,[5],-0.8% (inactive)
same,inhibition of viability,[6],-3.33% (inactive)
same,viability decrease (inhibition),[7],8.4% (inactive)
same,viability decrease (inhibition),[8],-18.9% (inactive)
same,inhibition,[13],-2.35% (inactive)
same,red/green cell ratio (normalised),[14],1.16 (inactive)
same,normalised cell number,[14]; [21],0.91
same,normalised cell number,[14]; [22],1.07
same,activity remaining,[15],112% (inactive)
same,z-score,[17]; [26],-0.328 (inactive)
same,z-score,[17]; [27],0.482
same,remaining NAD,[18],10 nM (inactive)
same,luciferase signal,[19],52 AU (inactive)
same,z-score,[20],-0.47 (inactive)
